Measured values reported in PubChem BioAssay (NCI).
“And” between values parts separate entries of the source, which are not always exact repeats. Equal entries are not always repeated. This is part of a sample that, as a whole, favours compounds with a hit. Of some 83,000 tested, about 20% had one in any assay.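 The endpoint reported here, percent growth, reads 100 for growth as untreated, 0 for no net growth and -100 for all cells dead.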 The source made the active and inactive calls. How the source made its calls: active means growth percent below 10; inactive means the rest.

Columns and labels:
Experiment in all cases: NCI-60 one-dose screen, 48 h (100 = growth as untreated, 0 = no growth, -100 = all killed)
[1] = system: DU-145 prostate
[2] = system: MALME-3M melanoma
[3] = system: MDA-MB-231 breast
[4] = system: RXF 393 renal
[5] = system: SF-268 CNS
[6] = system: SF-295 CNS
[7] = system: SF-539 CNS
[8] = system: UACC-257 melanoma
[9] = system: M14 melanoma
[10] = system: K-562 leukemia; conditions: 10 µM unless noted

Measured: growth

CC/C(=C(/c1ccc(O)cc1)c1ccc(OCCN(C)C(=O)COCCOCCNC(=O)c2ccc3c(c2)CN([C@@H]2CCC(=O)NC2=O)C3=O)cc1)c1ccccc1
active: [3]; 10 µM 8.81%
inactive: [1]; 1 µM 107% | [1]; 10 µM 109% | [2]; 1 µM 64.1% | [2]; 10 µM 31.4% | [3]; 1 µM 25.5% | [4]; 1 µM 98.3% | [4]; 10 µM 99% | [5]; 1 µM 88.3% | [5]; 10 µM 83.7% | [6]; 1 µM 102% | [6]; 10 µM 94.8% | [7]; 1 µM 92.1% | [7]; 10 µM 91.1% | [8]; 1 µM 96.2% | [8]; 10 µM 95.5% | [9]; 1 µM 89.9% | [9]; 10 µM 92%

CC/C(=C(\c1ccc(O)cc1)c1ccc(OCCN(C)C(=O)CCOCCNC(=O)c2ccc3c(c2)CN([C@@H]2CCC(=O)NC2=O)C3=O)cc1)c1ccccc1
inactive: [1]; 1 µM 105% | [1]; 10 µM 109% | [2]; 1 µM 78.4% | [2]; 10 µM 52.5% | [3]; 1 µM 33.7% | [3]; 10 µM 21.8% | [4]; 1 µM 102% | [4]; 10 µM 90% | [5]; 1 µM 89.3% | [5]; 10 µM 100% | [6]; 1 µM 96.2% | [6]; 10 µM 93.2% | [7]; 1 µM 94.6% | [7]; 10 µM 88.9% | [8]; 1 µM 101% | [8]; 10 µM 88.3% | [9]; 1 µM 90.5% | [9]; 10 µM 92.8%

CCCn1c(NC(=O)c2cccc(C(N)=O)c2)nc2ccc(CN3CCCCC3)cc21
inactive: [1]; 10 µM unless noted 87.1% | [10] 85.8% | [2]; 10 µM unless noted 92.4% | [3]; 10 µM unless noted 126% | [4]; 10 µM unless noted 46.4% | [5]; 10 µM unless noted 107% | [6]; 10 µM unless noted 106% | [7]; 10 µM unless noted 106% | [8]; 10 µM unless noted 121%

Cn1cc(-c2cc(N)n3nc(-c4c[nH]c5ccccc45)cc3n2)c2cc(F)ccc21
active: [10] 3.57% | [3]; 10 µM unless noted -52.2% | [6]; 10 µM unless noted -50.8% | [7]; 10 µM unless noted -61.9%
inactive: [1]; 10 µM unless noted 46.2% | [2]; 10 µM unless noted 76.8% | [4]; 10 µM unless noted 148% | [5]; 10 µM unless noted 65.3% | [8]; 10 µM unless noted 45.7%

CC/C(=C(/c1ccc(O)cc1)c1ccc(OCCN(C)C(=O)CCOCCNC(=O)Cc2ccc3c(c2)CN([C@@H]2CCC(=O)NC2=O)C3=O)cc1)c1ccccc1
active: [3]; 10 µM -5.68%
inactive: [1]; 1 µM 109% | [1]; 10 µM 101% | [2]; 1 µM 42.7% | [2]; 10 µM 13.3% | [3]; 1 µM 11% | [4]; 1 µM 104% | [4]; 10 µM 93.8% | [5]; 1 µM 96.5% | [5]; 10 µM 72.6% | [6]; 1 µM 103% | [6]; 10 µM 94.7% | [7]; 1 µM 87.9% | [7]; 10 µM 78.4% | [8]; 1 µM 91% | [8]; 10 µM 96.1% | [9]; 1 µM 92.2% | [9]; 10 µM 65%

O=C(CSc1nc2ccccc2c(=O)[nH]1)Nc1ccccc1C(=O)O
inactive: [1]; 10 µM unless noted 129% | [10] 97.8% | [2]; 10 µM unless noted 79.4% | [3]; 10 µM unless noted 94.6% | [4]; 10 µM unless noted 99.4% | [5]; 10 µM unless noted 94.1% | [6]; 10 µM unless noted 101% | [7]; 10 µM unless noted 92.7% | [8]; 10 µM unless noted 103%

Oc1ccc(Cl)c(Nc2ncnc3c2cnn3CC(Cl)c2ccc(Br)cc2)c1 (configuration not stated)
active: [10] 1.88% | [4]; 10 µM unless noted -8.51%
inactive: [1]; 10 µM unless noted 50.8% | [2]; 10 µM unless noted 57.4% | [3]; 10 µM unless noted 26.4% | [5]; 10 µM unless noted 26.7% | [6]; 10 µM unless noted 60.3% | [7]; 10 µM unless noted 29.1% | [8]; 10 µM unless noted 80.1%

O=C(CCl)Nc1ccc(C(=O)/C=C/c2cc3ccccc3nc2Cl)cc1
-99.1% (active) and 13.3% (inactive): [7]; 10 µM unless noted
-91.6% (active) and 63.6% (inactive): [3]; 10 µM unless noted
-59.7% (active) and 28.6% (inactive): [10]
-87.2% (active) and 48.9% (inactive): [2]; 10 µM unless noted
-15.5% (active) and 29.3% (inactive): [5]; 10 µM unless noted
inactive: [8]; 10 µM unless noted 24.4% and 58.7%
-25.5% (active) and 42.3% (inactive): [6]; 10 µM unless noted
-84.1% (active) and 46.7% (inactive): [1]; 10 µM unless noted
-85.3% (active) and 36.2% (inactive): [4]; 10 µM unless noted

CS(=O)(=O)Nc1cncc(-c2ccc3ncnc(NCc4ccccc4)c3c2)c1
inactive: [1]; 10 µM unless noted 55.2% | [10] 33.6% | [2]; 10 µM unless noted 27.8% | [3]; 10 µM unless noted 40% | [4]; 10 µM unless noted 35.6% | [5]; 10 µM unless noted 31.7% | [6]; 10 µM unless noted 42.8% | [7]; 10 µM unless noted 23.9% | [8]; 10 µM unless noted 74.5%

COc1ccc(N=Nc2c(N)nn3c(-c4ccc5c(c4)C=S=C5)ccnc23)cc1
inactive: [1]; 10 µM unless noted 35.4% | [10] 15.4% | [2]; 10 µM unless noted 43.9% | [3]; 10 µM unless noted 25% | [4]; 10 µM unless noted 12.2% | [5]; 10 µM unless noted 67.7% | [6]; 10 µM unless noted 33.8% | [7]; 10 µM unless noted 22.6% | [8]; 10 µM unless noted 85.3%

CCc1ccccc1-c1nc(CN[C@@H]2C[C@@H]3C[C@H]([C@H]2C)C3(C)C)c(C)o1
active: [1]; 10 µM unless noted -74.9% | [2]; 10 µM unless noted -80.5% | [3]; 10 µM unless noted -78.3% | [4]; 10 µM unless noted -85.1% | [5]; 10 µM unless noted 6.04% | [6]; 10 µM unless noted -93.5% | [7]; 10 µM unless noted -96.5% | [8]; 10 µM unless noted -75.8%
inactive: [10] 12.2%

CC/C(=C(\c1ccc(O)cc1)c1ccc(OCCNC)cc1)c1ccccc1
active: [9]; 10 µM -18.8%
inactive: [1]; 1 µM 103% | [1]; 10 µM 83.6% | [2]; 1 µM 88.6% | [2]; 10 µM 91% | [3]; 1 µM 96.3% | [3]; 10 µM 82.5% | [4]; 1 µM 103% | [4]; 10 µM 82.4% | [5]; 1 µM 104% | [5]; 10 µM 79.8% | [6]; 1 µM 99.6% | [6]; 10 µM 96.4% | [7]; 1 µM 93.6% | [7]; 10 µM 85.2% | [8]; 1 µM 95.3% | [8]; 10 µM 97.2% | [9]; 1 µM 107%

C#CCN(C)CCCOc1ccc(N(C)C(=O)c2cc(C(C)C)c(O)cc2O)cc1Cl
inactive: [1]; 10 µM unless noted 24.3% | [4]; 10 µM unless noted 22.3% | [5]; 10 µM unless noted 41.4% | [7]; 10 µM unless noted 17.3%
active: [10] 3.57% | [2]; 10 µM unless noted -27.8% | [3]; 10 µM unless noted -15.8% | [6]; 10 µM unless noted 6.57% | [8]; 10 µM unless noted 9.35%

COc1ccc(N=Nc2c(N)nn3c(-c4ccc(OC)c(OC)c4)ccnc23)cc1
inactive: [1]; 10 µM unless noted 79.2% | [10] 80.2% | [2]; 10 µM unless noted 78.4% | [3]; 10 µM unless noted 81.1% | [4]; 10 µM unless noted 65.2% | [5]; 10 µM unless noted 87.2% | [6]; 10 µM unless noted 65.6% | [7]; 10 µM unless noted 20.6% | [8]; 10 µM unless noted 99.3%

COc1ccc(-c2cc(C)nc3[nH]c(=O)sc23)cc1
inactive: [1]; 10 µM unless noted 67.3% | [10] 62.5% | [2]; 10 µM unless noted 95.2% | [3]; 10 µM unless noted 34.6% | [4]; 10 µM unless noted 57% | [5]; 10 µM unless noted 69.4% | [6]; 10 µM unless noted 45.7% | [7]; 10 µM unless noted 49.5% | [8]; 10 µM unless noted 95.3%

COc1ccc(N=Nc2c(N)nn3c(N)c(C#N)c(-c4ccc(C)cc4)nc23)cc1
inactive: [1]; 10 µM unless noted 42.2% | [10] 36.1% | [2]; 10 µM unless noted 93.7% | [3]; 10 µM unless noted 42.4% | [4]; 10 µM unless noted 65.1% | [5]; 10 µM unless noted 67.5% | [6]; 10 µM unless noted 58.1% | [7]; 10 µM unless noted 52.4% | [8]; 10 µM unless noted 92.7%

CN(CCSSCCN1CCOCC1)C(=O)Oc1cc2c(c3ccccc13)[C@H](CCl)CN2C(=O)c1cc2cc(OCCCN3CCC3)ccc2[nH]1
active: [1]; 10 µM unless noted -70.8% | [10] -34.6% | [2]; 10 µM unless noted -79.5% | [3]; 10 µM unless noted -23.7% | [4]; 10 µM unless noted -77.4% | [5]; 10 µM unless noted 3.42% | [6]; 10 µM unless noted 1.02% | [7]; 10 µM unless noted -86.2% | [8]; 10 µM unless noted -17.1%

CN(C)c1nc(NCCNS(=O)(=O)c2ccc(C(=O)/C=C/c3ccc(F)cc3)cc2)nc(N2CCOCC2)n1
active: [10] 0.84%
inactive: [1]; 10 µM unless noted 33.3% | [2]; 10 µM unless noted 84.8% | [3]; 10 µM unless noted 36.4% | [4]; 10 µM unless noted 76.6% | [5]; 10 µM unless noted 73% | [6]; 10 µM unless noted 79.2% | [7]; 10 µM unless noted 12.2% | [8]; 10 µM unless noted 70.1%

O=C(N/N=C/c1c[nH]c2ccccc12)Nc1ccccc1Cl
active: [1]; 10 µM unless noted 6.12% | [4]; 10 µM unless noted -36.1% | [5]; 10 µM unless noted 7.97% | [6]; 10 µM unless noted -37.1% | [7]; 10 µM unless noted -10.7%
inactive: [10] 12.2% | [2]; 10 µM unless noted 33.3% | [3]; 10 µM unless noted 16.5% | [8]; 10 µM unless noted 43.8%

Cn1cc(-c2cc(N)n3nc(-c4c[nH]c5ccccc45)cc3n2)c2ccccc21
inactive: [10] 11.4%
active: [1]; 10 µM unless noted -89.1% | [2]; 10 µM unless noted -94.8% | [3]; 10 µM unless noted -89.8% | [4]; 10 µM unless noted -72.5% | [5]; 10 µM unless noted -51.3% | [6]; 10 µM unless noted -90.3% | [7]; 10 µM unless noted -99.5% | [8]; 10 µM unless noted -92%

CC/C(=C(/c1ccc(O)cc1)c1ccc(OCCN(C)C(=O)COCCOCCNC(=O)Cc2ccc3c(c2)CN([C@@H]2CCC(=O)NC2=O)C3=O)cc1)c1ccccc1
active: [2]; 10 µM 1.5% | [3]; 1 µM 9.31% | [3]; 10 µM -22.2%
inactive: [1]; 1 µM 104% | [1]; 10 µM 105% | [2]; 1 µM 51.4% | [4]; 1 µM 97.4% | [4]; 10 µM 99.2% | [5]; 1 µM 96.2% | [5]; 10 µM 61.3% | [6]; 1 µM 101% | [6]; 10 µM 94.7% | [7]; 1 µM 80.7% | [7]; 10 µM 65.3% | [8]; 1 µM 101% | [8]; 10 µM 99.8% | [9]; 1 µM 92.8% | [9]; 10 µM 65.4%

S=C(Nc1ccc(OCc2nc3ccc(Cl)cc3[nH]2)cc1)NC1CCCCC1
active: [1]; 10 µM unless noted 7.09% | [10] 5.65% | [2]; 10 µM unless noted -21.6% | [3]; 10 µM unless noted -76.3% | [4]; 10 µM unless noted -52.3% | [5]; 10 µM unless noted 5.6% | [6]; 10 µM unless noted -15.9% | [7]; 10 µM unless noted -79.3%
inactive: [8]; 10 µM unless noted 33.3%

O=Cc1cncc(-c2ccc3ncnc(N4CCc5cc(F)c(Cl)cc54)c3c2)c1
active: [4]; 10 µM unless noted -7.23%
inactive: [1]; 10 µM unless noted 22.5% | [10] 35.5% | [2]; 10 µM unless noted 23.7% | [3]; 10 µM unless noted 28.2% | [5]; 10 µM unless noted 42.1% | [6]; 10 µM unless noted 19.2% | [7]; 10 µM unless noted 25.8% | [8]; 10 µM unless noted 59.1%
